Data: PubChem BioAssay AID1159580 (chemical genetic matrix, 2015)
“And” between values parts separate entries of the source, which are not always exact repeats. Equal entries are not always repeated. About 2,000 (36%) of roughly 5,500 compounds were called active. About 18% were inconclusive and are not listed. Cut-off read from the data, not from the text of the source: active = normalized growth mostly below about 0.91 (no sharp cut-off); inconclusive = no clear call, values can overlap the other calls; inactive = mostly above about 0.92. This is one part of the list.

Assay: chemical genetic growth profiling, strain panel (AID 1159580);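 note: tested at 20 µM; growth read once vehicle control cultures reached saturation at 30 °C; 1 = growth at the plate median or of vehicle wells; lower values mean less growth of the strain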
Details: S. cerevisiae deletion strains, growth OD

Measured: normalized growth

N[C@@H](CCC(=O)N[C@@H](CS)C(=O)NCC(=O)O)C(=O)O
inactive: locus YAL021C, strain ccr4, stronger effect = lower value 1 | locus YAL026C, strain drs2, stronger effect = lower value 1.04 | locus YAL030W, strain snc1, stronger effect = lower value 0.986 | locus YBL061C, strain skt5, stronger effect = lower value 1.01 | locus YBR009C, strain hhf1, stronger effect = lower value 0.988 | locus YBR021W, strain FUR4, stronger effect = lower value 1.05 | locus YBR023C, strain chs3, stronger effect = lower value 1.01 | locus YBR171W, strain sec66, stronger effect = lower value 0.981 | locus YBR229C, strain ROT2, stronger effect = lower value 1.01 | locus YBR231C, strain swc5, stronger effect = lower value 0.972 | locus YBR279W, strain paf1, stronger effect = lower value 1 | locus YCL011C, strain gbp2, stronger effect = lower value 1.01 | locus YCL016C, strain dcc1, stronger effect = lower value 1.02 | locus YCL029C, strain bik1, stronger effect = lower value 0.998 | locus YCL061C, strain MRC1, stronger effect = lower value 0.99 | locus YCL069W, strain vba3, stronger effect = lower value 1.01 | locus YCR088W, strain abp1, stronger effect = lower value 0.998 | locus YDL005C, strain med2, stronger effect = lower value 0.985 | locus YDL035C, strain GPR1, stronger effect = lower value 1.01 | locus YDL040C, strain nat1, stronger effect = lower value 0.989 | locus YDL074C, strain BRE1, stronger effect = lower value 0.987 | locus YDL101C, strain DUN1, stronger effect = lower value 0.991 | locus YDL185W, strain tfp1, stronger effect = lower value 0.947 | locus YDL192W, strain arf1, stronger effect = lower value 0.988 | locus YDR001C, strain nth1, stronger effect = lower value 0.993 | locus YDR069C, strain doa4, stronger effect = lower value 0.975 | locus YDR101C, strain arx1, stronger effect = lower value 0.992 | locus YDR137W, strain rgp1, stronger effect = lower value 1.03 | locus YDR159W, strain sac3, stronger effect = lower value 0.943 | locus YDR162C, strain NBP2, stronger effect = lower value 0.998 | locus YDR195W, strain ref2 0.927 | locus YDR297W, strain sur2, stronger effect = lower value 0.984 | locus YDR318W, strain mcm21, stronger effect = lower value 0.993 | locus YDR334W, strain swr1, stronger effect = lower value 0.998 | locus YDR335W, strain msn5, stronger effect = lower value 0.987 | locus YDR388W, stronger effect = lower value 0.998 | locus YDR392W, strain spt3, stronger effect = lower value 1 | locus YDR502C, strain sam2, stronger effect = lower value 0.987 | locus YEL003W, strain gim4, stronger effect = lower value 0.992 | locus YEL037C, strain rad23, stronger effect = lower value 0.995 | locus YEL061C, strain CIN8 (second series), stronger effect = lower value 0.996 | locus YEL061C, strain CIN8, stronger effect = lower value 0.991 | locus YER015W, strain faa2, stronger effect = lower value 1 | locus YER016W, strain bim1, stronger effect = lower value 1.02 | locus YER110C, stronger effect = lower value 0.971 | locus YER111C, strain swi4, stronger effect = lower value 1.01 | locus YER155C, strain BEM2 (second series), stronger effect = lower value 0.963 | locus YER155C, strain BEM2, stronger effect = lower value 0.998 | locus YER167W, strain BCK2, stronger effect = lower value 1 | locus YFR010W, strain ubp6, stronger effect = lower value 1 | locus YGL078C, strain dbp3, stronger effect = lower value 0.99 | locus YGL086W, strain mad1, stronger effect = lower value 0.987 | locus YGL167C, strain pmr1, stronger effect = lower value 0.988 | locus YGL173C, strain kem1, stronger effect = lower value 0.977 | locus YGL227W, strain vid30, stronger effect = lower value 0.992 | locus YGL240W, strain doc1, stronger effect = lower value 0.973 | locus YGL248W, strain PDE1, stronger effect = lower value 0.999 | locus YGL253W, strain hxk2, stronger effect = lower value 1.02 | locus YGR135W, strain pre9, stronger effect = lower value 0.978 | locus YGR252W, strain gcn5, stronger effect = lower value 0.995 | locus YHR013C, strain ard1, stronger effect = lower value 0.996 | locus YHR027C, strain rpn1, stronger effect = lower value 1.01 | locus YHR030C, strain SLT2, stronger effect = lower value 0.992 and 0.922 | locus YHR079C, strain IRE1 (second series), stronger effect = lower value 0.985 | locus YHR079C, strain IRE1, stronger effect = lower value 0.928 | locus YHR094C, strain hxt1, stronger effect = lower value 0.996 | locus YHR129C, strain ARP1, stronger effect = lower value 1 | locus YHR142W, strain chs7, stronger effect = lower value 1.03 | locus YHR200W, strain rpn10, stronger effect = lower value 0.981 | locus YIL066C, strain RNR3, stronger effect = lower value 1.01 | locus YIL073C, strain SPO22, stronger effect = lower value 0.952 | locus YIL125W, strain kgd1, stronger effect = lower value 0.996 | locus YIR030C, strain dcg1, stronger effect = lower value 0.991 | locus YJL092W, strain hpr5, stronger effect = lower value 0.998 | locus YJL095W, strain BCK1 (second series), stronger effect = lower value 1.01 | locus YJL095W, strain BCK1, stronger effect = lower value 0.97 and 1.03 | locus YJL115W, strain asf1, stronger effect = lower value 0.972 | locus YJL129C, strain trk1, stronger effect = lower value 0.975 | locus YJL134W, strain LCB3, stronger effect = lower value 0.995 | locus YJL154C, strain vps35, stronger effect = lower value 0.998 | locus YJL164C, strain tpk1, stronger effect = lower value 1.01 | locus YJL166W, strain qcr8, stronger effect = lower value 0.973 | locus YJL168C, strain set2, stronger effect = lower value 0.994 | locus YJL187C, strain SWE1 (second series), stronger effect = lower value 0.987 | locus YJR043C, strain POL32, stronger effect = lower value 0.992 | locus YJR066W, strain TOR1, stronger effect = lower value 0.923
